# Measurements published in publication PMC7862700, “An all-to-all approach to the identification of sequence-specific readers for epigenetic DNA modifications on cytosine”.
# Tests used:
# Test in all cases: DAPPL (digital affinity profiling via proximity ligation, sequencing); 10 mM Tris-HCl pH 7.5, 50 mM NaCl, 1 mM DTT, 4% glycerol, room temperature, 30 min; GST-TFs on glutathione beads, 16-mer random dsDNA library, 0.1% formaldehyde crosslink after washing; high values mean tight binding
# FEV = target: T1, FEV (Homo sapiens, UniProt Q99581 1-238); conditions: protein: recombinant; tags: N-terminal GST; dsDNA, one strand shown
# T1 sequence: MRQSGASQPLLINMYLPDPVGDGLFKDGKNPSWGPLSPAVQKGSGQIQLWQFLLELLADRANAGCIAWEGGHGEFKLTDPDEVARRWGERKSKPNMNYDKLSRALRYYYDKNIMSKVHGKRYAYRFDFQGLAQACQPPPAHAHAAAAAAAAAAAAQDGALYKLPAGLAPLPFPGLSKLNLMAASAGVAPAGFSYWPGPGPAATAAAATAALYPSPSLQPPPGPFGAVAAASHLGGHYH
# Outline: (§1)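 Beads coated with glutathione captured GST-fused human transcription factors that had been expressed in yeast, and the factors were then given DNA barcodes and pooled with a tag-only sample. The pools were incubated with 200 nmole of a random double-stranded 16-mer DNA library in Tris/NaCl/DTT/glycerol buffer for 30 min at room temperature, washed, crosslinked with 0.1% formaldehyde and proximity-ligated with BsaI/T4 ligase at 37 °C for 1 h. PCR amplification and Illumina NextSeq500 sequencing came last. Binding signal is each hexamer's read frequency for a factor divided by its frequency for the tag-only sample.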
# ETV5 = ETV5 (Homo sapiens, UniProt P41161 1-510); conditions: protein: recombinant; tags: N-terminal GST; dsDNA, one strand shown
# Outline: as §1
# HSF1 = HSF1 (Homo sapiens, UniProt Q00613 1-529); conditions: protein: recombinant; tags: N-terminal GST; chain copies: 3; dsDNA, one strand shown
# Outline: as §1
# SPIC = target: T2, SPIC (Homo sapiens, UniProt Q8N5J4 1-248); conditions: protein: recombinant; tags: N-terminal GST; dsDNA, one strand shown
# T2 sequence: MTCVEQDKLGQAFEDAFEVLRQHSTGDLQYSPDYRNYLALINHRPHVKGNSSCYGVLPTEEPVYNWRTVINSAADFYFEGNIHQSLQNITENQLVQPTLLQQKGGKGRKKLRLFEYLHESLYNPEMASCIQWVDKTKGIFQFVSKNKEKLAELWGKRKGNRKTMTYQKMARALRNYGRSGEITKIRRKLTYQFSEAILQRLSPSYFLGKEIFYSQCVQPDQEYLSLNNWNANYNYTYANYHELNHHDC
# Outline: as §1
# ELF4 = ELF4 (Homo sapiens, UniProt Q99607 1-663); conditions: protein: recombinant; tags: N-terminal GST; dsDNA, one strand shown
# Outline: as §1
# ELK4 = target: T3, ELK4 (Homo sapiens, UniProt P28324-2 1-405); conditions: protein: recombinant; tags: N-terminal GST; dsDNA, one strand shown
# T3 sequence: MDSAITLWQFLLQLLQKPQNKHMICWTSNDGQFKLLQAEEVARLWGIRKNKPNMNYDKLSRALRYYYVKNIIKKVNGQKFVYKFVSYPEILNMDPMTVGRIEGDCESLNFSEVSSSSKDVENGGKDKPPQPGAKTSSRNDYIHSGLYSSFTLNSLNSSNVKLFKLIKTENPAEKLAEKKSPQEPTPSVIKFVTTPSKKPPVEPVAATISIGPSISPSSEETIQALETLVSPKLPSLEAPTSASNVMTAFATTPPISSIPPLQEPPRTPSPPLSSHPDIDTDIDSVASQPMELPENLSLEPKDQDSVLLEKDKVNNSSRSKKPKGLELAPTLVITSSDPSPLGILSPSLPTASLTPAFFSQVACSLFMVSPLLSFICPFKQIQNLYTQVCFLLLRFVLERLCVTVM
# Outline: as §1
# ETV2 = target: T4, ETV2 (Homo sapiens, UniProt O00321 1-342); conditions: protein: recombinant; tags: N-terminal GST; dsDNA, one strand shown
# T4 sequence: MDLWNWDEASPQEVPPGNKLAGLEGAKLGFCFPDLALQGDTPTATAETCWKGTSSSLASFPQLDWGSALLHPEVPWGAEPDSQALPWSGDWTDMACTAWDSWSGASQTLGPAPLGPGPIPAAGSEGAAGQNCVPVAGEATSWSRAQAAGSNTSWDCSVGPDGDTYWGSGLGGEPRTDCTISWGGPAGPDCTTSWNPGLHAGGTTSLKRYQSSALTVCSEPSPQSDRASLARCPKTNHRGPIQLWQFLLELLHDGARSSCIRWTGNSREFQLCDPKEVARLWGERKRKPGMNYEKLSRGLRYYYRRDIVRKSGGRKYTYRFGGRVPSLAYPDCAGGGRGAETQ
# Outline: as §1
# ELF3 = target: T5, ELF3 (Homo sapiens, UniProt P78545 1-371); conditions: protein: recombinant; tags: N-terminal GST; dsDNA, one strand shown
# T5 sequence: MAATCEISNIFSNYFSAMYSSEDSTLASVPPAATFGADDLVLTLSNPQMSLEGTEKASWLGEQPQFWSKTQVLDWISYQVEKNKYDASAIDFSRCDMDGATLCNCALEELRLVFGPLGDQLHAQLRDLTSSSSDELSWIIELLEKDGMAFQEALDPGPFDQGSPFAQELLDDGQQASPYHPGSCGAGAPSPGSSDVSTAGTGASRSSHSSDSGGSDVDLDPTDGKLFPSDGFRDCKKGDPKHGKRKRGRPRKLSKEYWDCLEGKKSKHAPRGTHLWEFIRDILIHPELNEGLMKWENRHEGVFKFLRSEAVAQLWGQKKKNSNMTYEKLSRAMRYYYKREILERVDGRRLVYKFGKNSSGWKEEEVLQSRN
# Outline: as §1
# CRX = CRX (Homo sapiens, UniProt O43186 1-299); conditions: protein: recombinant; tags: N-terminal GST; dsDNA, one strand shown
# Outline: as §1
# ETV1 = ETV1 (Homo sapiens, UniProt P50549 1-477); conditions: protein: recombinant; tags: N-terminal GST; dsDNA, one strand shown
# Outline: as §1
# ERF = target: T6, ERF (Homo sapiens, UniProt P50548 1-548); conditions: protein: recombinant; tags: N-terminal GST; dsDNA, one strand shown
# T6 sequence: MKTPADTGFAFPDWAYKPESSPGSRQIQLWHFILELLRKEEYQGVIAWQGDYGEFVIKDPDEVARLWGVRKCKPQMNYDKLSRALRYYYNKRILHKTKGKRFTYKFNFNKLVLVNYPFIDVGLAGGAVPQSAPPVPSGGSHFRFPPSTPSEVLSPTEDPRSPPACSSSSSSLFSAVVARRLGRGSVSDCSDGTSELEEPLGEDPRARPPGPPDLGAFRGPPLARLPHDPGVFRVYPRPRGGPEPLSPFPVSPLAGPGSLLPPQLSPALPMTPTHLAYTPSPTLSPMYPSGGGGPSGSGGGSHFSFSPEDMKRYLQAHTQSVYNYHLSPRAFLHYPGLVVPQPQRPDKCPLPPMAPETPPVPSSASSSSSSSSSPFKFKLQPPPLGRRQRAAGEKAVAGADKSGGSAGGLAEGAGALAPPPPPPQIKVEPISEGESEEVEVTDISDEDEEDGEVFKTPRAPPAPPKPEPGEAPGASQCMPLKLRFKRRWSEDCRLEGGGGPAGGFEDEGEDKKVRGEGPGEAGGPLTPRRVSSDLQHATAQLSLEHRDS
# Outline: as §1
# ETV3L = target: T7, ETV3L (Homo sapiens, UniProt Q6ZN32 1-361); conditions: protein: recombinant; tags: N-terminal GST; dsDNA, one strand shown
# T7 sequence: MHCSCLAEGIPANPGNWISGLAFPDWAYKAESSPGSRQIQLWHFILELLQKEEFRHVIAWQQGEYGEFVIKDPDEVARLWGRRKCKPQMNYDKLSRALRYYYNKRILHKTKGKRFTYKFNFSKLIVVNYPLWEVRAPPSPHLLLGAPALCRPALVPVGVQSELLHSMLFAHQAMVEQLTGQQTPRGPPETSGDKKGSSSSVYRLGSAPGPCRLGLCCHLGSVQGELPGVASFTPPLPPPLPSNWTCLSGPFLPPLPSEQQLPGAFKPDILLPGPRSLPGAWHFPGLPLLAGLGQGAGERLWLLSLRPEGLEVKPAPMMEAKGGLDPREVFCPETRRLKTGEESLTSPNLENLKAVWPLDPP
# Outline: as §1
# ETS2 = target: T8, ETS2 (Homo sapiens, UniProt P15036 1-469); conditions: protein: recombinant; tags: N-terminal GST; dsDNA, one strand shown
# T8 sequence: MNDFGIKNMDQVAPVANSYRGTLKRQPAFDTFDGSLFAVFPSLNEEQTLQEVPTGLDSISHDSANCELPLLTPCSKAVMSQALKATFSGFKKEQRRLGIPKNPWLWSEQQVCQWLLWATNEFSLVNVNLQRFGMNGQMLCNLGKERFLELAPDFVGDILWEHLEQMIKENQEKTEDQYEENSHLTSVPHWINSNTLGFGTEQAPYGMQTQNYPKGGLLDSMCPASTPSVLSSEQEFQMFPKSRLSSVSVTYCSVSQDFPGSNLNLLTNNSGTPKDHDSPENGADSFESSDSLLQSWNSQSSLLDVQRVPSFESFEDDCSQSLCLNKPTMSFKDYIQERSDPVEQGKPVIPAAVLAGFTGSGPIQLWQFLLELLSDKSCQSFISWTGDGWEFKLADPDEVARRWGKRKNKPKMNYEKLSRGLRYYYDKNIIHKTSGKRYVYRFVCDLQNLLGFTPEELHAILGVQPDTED
# Outline: as §1
# SPDEF = target: T9, SPDEF (Homo sapiens, UniProt O95238 1-335); conditions: protein: recombinant; tags: N-terminal GST; dsDNA, one strand shown
# T9 sequence: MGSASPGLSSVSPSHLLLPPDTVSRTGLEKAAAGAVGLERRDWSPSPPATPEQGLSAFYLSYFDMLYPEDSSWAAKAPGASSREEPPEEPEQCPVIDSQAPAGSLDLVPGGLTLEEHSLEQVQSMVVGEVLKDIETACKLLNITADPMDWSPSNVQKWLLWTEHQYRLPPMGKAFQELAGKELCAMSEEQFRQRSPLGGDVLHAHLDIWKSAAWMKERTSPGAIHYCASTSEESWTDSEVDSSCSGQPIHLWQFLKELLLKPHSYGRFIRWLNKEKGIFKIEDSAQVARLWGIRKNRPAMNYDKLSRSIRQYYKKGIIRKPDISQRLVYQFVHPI
# Outline: as §1
# ETV7 = target: T10, ETV7 (Homo sapiens, UniProt Q9Y603 1-341); conditions: protein: recombinant; tags: N-terminal GST; dsDNA, one strand shown
# T10 sequence: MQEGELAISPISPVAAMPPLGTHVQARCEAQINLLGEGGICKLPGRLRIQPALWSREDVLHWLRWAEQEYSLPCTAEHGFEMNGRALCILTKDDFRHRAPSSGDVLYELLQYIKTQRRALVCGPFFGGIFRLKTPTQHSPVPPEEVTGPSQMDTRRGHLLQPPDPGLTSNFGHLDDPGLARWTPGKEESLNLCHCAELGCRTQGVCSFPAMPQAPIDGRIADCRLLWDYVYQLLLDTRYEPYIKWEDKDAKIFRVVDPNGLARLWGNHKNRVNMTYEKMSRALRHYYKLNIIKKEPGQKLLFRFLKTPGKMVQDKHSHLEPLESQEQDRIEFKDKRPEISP
# Outline: as §1
# ELF5 = target: T11, ELF5 (Homo sapiens, UniProt Q9UKW6-2 1-255); conditions: protein: recombinant; tags: N-terminal GST; dsDNA, one strand shown
# T11 sequence: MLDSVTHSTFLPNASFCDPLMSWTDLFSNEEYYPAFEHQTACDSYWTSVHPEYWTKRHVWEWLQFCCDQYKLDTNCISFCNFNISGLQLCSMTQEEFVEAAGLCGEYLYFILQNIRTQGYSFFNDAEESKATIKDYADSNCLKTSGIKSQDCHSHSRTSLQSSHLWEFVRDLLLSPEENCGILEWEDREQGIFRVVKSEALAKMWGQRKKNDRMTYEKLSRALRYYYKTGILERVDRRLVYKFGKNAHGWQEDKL
# Outline: as §1
# ETV3 = target: T12, ETV3 (Homo sapiens, UniProt P41162-2 1-143); conditions: protein: recombinant; tags: N-terminal GST; dsDNA, one strand shown
# T12 sequence: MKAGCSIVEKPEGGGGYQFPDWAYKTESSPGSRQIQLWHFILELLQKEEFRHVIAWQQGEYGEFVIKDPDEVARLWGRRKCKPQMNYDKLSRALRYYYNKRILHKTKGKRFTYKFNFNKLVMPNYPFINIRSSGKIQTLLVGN
# Outline: as §1
# ETV6 = ETV6 (Homo sapiens, UniProt P41212 1-452); conditions: protein: recombinant; tags: N-terminal GST; dsDNA, one strand shown
# Outline: as §1
# Chain of HSF1 (Q00613 whole entry): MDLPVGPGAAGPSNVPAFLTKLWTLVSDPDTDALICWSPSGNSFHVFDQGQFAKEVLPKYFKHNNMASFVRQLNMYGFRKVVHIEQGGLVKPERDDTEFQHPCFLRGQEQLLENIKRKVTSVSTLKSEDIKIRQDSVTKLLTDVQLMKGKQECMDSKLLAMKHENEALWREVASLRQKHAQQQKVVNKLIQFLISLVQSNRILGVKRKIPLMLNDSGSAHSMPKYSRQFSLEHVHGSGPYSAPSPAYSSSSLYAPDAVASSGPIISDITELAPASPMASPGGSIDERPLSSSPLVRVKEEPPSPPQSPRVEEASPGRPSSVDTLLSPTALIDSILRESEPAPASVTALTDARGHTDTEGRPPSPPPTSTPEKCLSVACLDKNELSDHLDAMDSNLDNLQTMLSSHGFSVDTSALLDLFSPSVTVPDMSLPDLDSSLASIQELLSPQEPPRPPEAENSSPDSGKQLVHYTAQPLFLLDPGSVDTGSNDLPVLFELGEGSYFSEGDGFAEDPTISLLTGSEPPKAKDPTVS
# Chain of ELF4 (Q99607 whole entry): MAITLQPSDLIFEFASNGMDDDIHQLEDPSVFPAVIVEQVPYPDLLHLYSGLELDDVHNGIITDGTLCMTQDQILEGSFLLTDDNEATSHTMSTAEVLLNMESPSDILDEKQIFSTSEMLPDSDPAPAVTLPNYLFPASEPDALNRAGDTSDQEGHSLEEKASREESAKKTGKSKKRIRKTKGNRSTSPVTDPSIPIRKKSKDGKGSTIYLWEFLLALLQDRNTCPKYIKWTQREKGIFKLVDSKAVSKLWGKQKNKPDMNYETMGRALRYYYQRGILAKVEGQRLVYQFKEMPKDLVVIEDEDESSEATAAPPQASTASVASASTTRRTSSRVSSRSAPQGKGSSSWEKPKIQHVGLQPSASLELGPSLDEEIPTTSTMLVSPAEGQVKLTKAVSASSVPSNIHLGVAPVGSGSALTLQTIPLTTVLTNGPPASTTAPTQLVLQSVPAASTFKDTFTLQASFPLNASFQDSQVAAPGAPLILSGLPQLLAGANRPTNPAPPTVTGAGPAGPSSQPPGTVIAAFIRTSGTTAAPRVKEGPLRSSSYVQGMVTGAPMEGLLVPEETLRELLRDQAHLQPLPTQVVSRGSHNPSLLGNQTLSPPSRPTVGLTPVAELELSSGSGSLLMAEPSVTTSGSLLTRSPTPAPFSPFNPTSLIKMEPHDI
# Chain of ETV6 (P41212 whole entry): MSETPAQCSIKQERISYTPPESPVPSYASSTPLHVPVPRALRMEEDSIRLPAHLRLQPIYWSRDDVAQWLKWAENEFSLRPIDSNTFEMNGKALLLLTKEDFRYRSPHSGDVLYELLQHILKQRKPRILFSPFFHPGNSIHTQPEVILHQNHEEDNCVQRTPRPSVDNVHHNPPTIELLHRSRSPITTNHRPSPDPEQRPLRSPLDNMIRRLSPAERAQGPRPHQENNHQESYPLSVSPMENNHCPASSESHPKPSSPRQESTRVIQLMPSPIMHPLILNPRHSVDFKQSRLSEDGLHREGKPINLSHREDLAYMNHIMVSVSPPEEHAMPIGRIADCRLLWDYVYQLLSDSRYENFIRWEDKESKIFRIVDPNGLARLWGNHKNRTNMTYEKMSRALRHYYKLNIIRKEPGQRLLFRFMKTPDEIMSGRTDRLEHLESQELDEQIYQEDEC
# Chain of ETV1 (P50549 whole entry): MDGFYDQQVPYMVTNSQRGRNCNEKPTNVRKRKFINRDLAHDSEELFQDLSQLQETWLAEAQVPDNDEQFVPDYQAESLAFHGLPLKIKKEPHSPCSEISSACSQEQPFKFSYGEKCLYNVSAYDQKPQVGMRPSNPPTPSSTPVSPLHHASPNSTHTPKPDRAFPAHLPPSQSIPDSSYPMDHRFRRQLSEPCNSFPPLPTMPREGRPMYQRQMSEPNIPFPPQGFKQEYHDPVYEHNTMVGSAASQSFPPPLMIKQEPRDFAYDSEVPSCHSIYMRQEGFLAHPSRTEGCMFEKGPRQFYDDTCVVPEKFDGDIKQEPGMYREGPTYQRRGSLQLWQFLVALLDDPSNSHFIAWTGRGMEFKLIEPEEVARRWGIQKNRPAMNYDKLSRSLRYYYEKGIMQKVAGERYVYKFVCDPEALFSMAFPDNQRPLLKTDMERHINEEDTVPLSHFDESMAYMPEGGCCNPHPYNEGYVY
# Chain of ETV5 (P41161 whole entry): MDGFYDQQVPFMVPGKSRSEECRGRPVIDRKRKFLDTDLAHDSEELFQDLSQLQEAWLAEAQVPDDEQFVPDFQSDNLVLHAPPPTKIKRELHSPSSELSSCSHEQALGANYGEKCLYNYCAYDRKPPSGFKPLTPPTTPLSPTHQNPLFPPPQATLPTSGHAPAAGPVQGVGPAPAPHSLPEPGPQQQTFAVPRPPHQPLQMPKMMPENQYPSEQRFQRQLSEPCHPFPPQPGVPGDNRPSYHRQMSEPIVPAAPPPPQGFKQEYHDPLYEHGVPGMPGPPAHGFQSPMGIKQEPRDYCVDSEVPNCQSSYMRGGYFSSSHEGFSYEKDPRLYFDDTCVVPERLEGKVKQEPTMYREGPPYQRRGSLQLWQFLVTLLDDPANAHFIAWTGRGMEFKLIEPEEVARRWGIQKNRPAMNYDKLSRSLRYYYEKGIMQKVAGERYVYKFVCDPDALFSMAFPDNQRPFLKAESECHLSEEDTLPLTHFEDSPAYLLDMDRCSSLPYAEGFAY
# Chain of CRX (O43186 whole entry): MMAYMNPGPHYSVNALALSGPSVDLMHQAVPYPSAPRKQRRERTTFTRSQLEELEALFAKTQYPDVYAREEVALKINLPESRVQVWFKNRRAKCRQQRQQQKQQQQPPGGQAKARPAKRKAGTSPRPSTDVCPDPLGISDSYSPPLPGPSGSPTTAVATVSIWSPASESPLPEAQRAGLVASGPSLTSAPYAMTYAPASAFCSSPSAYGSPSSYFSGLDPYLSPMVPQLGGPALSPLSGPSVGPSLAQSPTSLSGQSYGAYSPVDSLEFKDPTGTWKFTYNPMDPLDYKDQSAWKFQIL
sequence,measurement,setting,value
TAATCT,binding signal,FEV,"1.3 fold enrichment (6-mer frequency, TF over GST control)"
same,binding signal,ETV5,"1.44 fold enrichment (6-mer frequency, TF over GST control)"
same,binding signal,HSF1,"3.55 fold enrichment (6-mer frequency, TF over GST control)"
same,binding signal,SPIC,"1.3 fold enrichment (6-mer frequency, TF over GST control)"
same,binding signal,ELF4,"1.51 fold enrichment (6-mer frequency, TF over GST control)"
same,binding signal,ELK4,"1.4 fold enrichment (6-mer frequency, TF over GST control)"
same,binding signal,ETV2,"1.34 fold enrichment (6-mer frequency, TF over GST control)"
same,binding signal,ELF3,"1.57 fold enrichment (6-mer frequency, TF over GST control)"
same,binding signal,CRX,"5.78 fold enrichment (6-mer frequency, TF over GST control)"
same,binding signal,ETV1,"1.52 fold enrichment (6-mer frequency, TF over GST control)"
same,binding signal,ERF,"1.39 fold enrichment (6-mer frequency, TF over GST control)"
same,binding signal,ETV3L,"1.32 fold enrichment (6-mer frequency, TF over GST control)"
same,binding signal,ETS2,"1.43 fold enrichment (6-mer frequency, TF over GST control)"
same,binding signal,SPDEF,"1.34 fold enrichment (6-mer frequency, TF over GST control)"
same,binding signal,ETV7,"1.5 fold enrichment (6-mer frequency, TF over GST control)"
same,binding signal,ELF5,"1.46 fold enrichment (6-mer frequency, TF over GST control)"
same,binding signal,ETV3,"1.28 fold enrichment (6-mer frequency, TF over GST control)"
same,binding signal,ETV6,"1.37 fold enrichment (6-mer frequency, TF over GST control)"
